In the supplement of paper PMC10849652:
About 8,800 targets were measured; listed, in parts, are those with a hit and a random draw of the rest. About 0.5% of all pairs of compound and target were hits.

Columns and labels:
Assay in all cases: log2 fold change, soluble protein after heating vs DMSO (PISA); higher = thermal stabilisation; K562 lysate, 10 uM; active = over 0.2 and 3.5 SD of the protein, either way, in both replicates (recomputed)
lapatinib = compound: CS(=O)(=O)CCNCc1ccc(-c2ccc3ncnc(Nc4ccc(OCc5cccc(F)c5)c(Cl)c4)c3c2)o1 [lapatinib]
In short: (§1)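 The values are log-two fold changes in thermal stability compared with solvent controls and come from duplicates. They were obtained by TMTpro 16plex LC-MS/MS, with channel sums equalised, on the supernatant after 21,000xg for 90 min. That supernatant came from crude K562 extract at 1 mg/mL protein treated with 10 μM compound for 30 min, heated for 3 min across 48°C-58°C, pooled and brought to 0.5% NP-40 at 4°C.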

pictilisib = compound: CS(=O)(=O)N1CCN(Cc2cc3nc(-c4cccc5[nH]ncc45)nc(N4CCOCC4)c3s2)CC1 [pictilisib]
In short: as §1

crizotinib = compound: C[C@@H](Oc1cc(-c2cnn(C3CCNCC3)c2)cnc1N)c1c(Cl)ccc(F)c1Cl [crizotinib]
In short: as §1

[1] = compound: C[C@H](C1=CC=C(C=C1)C(=O)NC2=C3C=CNC3=NC=C2)N
In short: as §1

duvelisib = compound: C[C@H](Nc1ncnc2nc[nH]c12)c1cc2cccc(Cl)c2c(=O)n1-c1ccccc1 [duvelisib]
In short: as §1

gandotinib = compound: Cc1cc(Nc2cc(CN3CCOCC3)c3nc(C)c(Cc4ccc(Cl)cc4F)n3n2)n[nH]1 [gandotinib]
In short: as §1

tozasertib = compound: Cc1cc(Nc2cc(N3CCN(C)CC3)nc(Sc3ccc(NC(=O)C4CC4)cc3)n2)n[nH]1 [tozasertib]
In short: as §1

doramapimod = compound: Cc1ccc(-n2nc(C(C)(C)C)cc2NC(=O)Nc2ccc(OCCN3CCOCC3)c3ccccc23)cc1 [doramapimod]
In short: as §1

bafetinib = compound: Cc1ccc(NC(=O)c2ccc(CN3CC[C@H](N(C)C)C3)c(C(F)(F)F)c2)cc1Nc1nccc(-c2cncnc2)n1 [bafetinib]
In short: as §1

[2] = compound: Cc1cccc(CC(=O)N2CCc3c2ccc(-c2cn(C)c4ncnc(N)c24)c3F)n1
In short: as §1

nilotinib = compound: Cc1cn(-c2cc(NC(=O)c3ccc(C)c(Nc4nccc(-c5cccnc5)n4)c3)cc(C(F)(F)F)c2)cn1 [nilotinib]
In short: as §1

[3] = compound: Cc1nc(Nc2n[nH]c3c2CN(C(=O)N[C@H](CN(C)C)c2ccccc2)C3(C)C)c2sccc2n1
In short: as §1

dasatinib = compound: Cc1nc(Nc2ncc(C(=O)Nc3c(C)cccc3Cl)s2)cc(N2CCN(CCO)CC2)n1 [dasatinib]
In short: as §1

[4] = compound: Cc1ncc(-c2ccnc(Nc3ccc(S(C)(=O)=O)cc3)n2)n1C(C)C
In short: as §1

[5] = compound: Cn1cc(-c2ccc3c(c2)CCN3C(=O)Cc2cccc(C(F)(F)F)c2)c2c(N)ncnc21
In short: as §1

quisinostat = compound: Cn1cc(CNCC2CCN(c3ncc(C(=O)NO)cn3)CC2)c2ccccc21 [quisinostat]
In short: as §1

tipifarnib = compound: Cn1cncc1[C@@](N)(c1ccc(Cl)cc1)c1ccc2c(c1)c(-c1cccc(Cl)c1)cc(=O)n2C [tipifarnib]
In short: as §1

[6] = compound: NC(=O)Nc1cc(-c2cccc(F)c2)sc1C(=O)N[C@H]1CCCNC1
In short: as §1

[7] = compound: NC(=O)c1cnc(N[C@@H]2CCCC[C@@H]2N)nc1Nc1cccc(-n2nccn2)c1
In short: as §1

[8] = compound: NC1(c2ccc(-c3nc4ccn5c(=O)[nH]nc5c4cc3-c3ccccc3)cc2)CCC1
In short: as §1

Measured: log2 fold change

AP1G2 (UniProt O75843)
Chain of UniProt O75843 (O75843 whole entry, looked up): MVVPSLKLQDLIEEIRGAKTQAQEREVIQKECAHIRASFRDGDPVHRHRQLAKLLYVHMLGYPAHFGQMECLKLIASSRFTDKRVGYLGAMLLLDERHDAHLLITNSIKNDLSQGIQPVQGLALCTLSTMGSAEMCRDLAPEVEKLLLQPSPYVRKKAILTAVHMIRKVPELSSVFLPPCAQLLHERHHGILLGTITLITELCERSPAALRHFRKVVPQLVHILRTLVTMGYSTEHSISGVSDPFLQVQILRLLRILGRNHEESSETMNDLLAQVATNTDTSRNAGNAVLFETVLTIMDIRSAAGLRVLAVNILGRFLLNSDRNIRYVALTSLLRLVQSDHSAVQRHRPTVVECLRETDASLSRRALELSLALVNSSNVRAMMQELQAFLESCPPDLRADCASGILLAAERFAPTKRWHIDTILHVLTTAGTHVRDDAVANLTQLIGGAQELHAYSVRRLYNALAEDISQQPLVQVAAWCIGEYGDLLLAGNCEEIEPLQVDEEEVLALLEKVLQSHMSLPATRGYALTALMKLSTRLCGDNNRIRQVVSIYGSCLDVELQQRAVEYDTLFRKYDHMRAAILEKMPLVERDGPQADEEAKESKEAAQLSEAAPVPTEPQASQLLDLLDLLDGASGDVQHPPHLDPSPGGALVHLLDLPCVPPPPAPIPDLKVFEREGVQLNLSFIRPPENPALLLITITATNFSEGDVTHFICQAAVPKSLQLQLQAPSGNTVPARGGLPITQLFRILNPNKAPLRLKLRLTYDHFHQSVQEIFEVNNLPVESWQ
inactive: lapatinib 0.068 | pictilisib -0.008 | crizotinib -0.095 | [1] -0.049 | duvelisib -0.02 | gandotinib 0 | tozasertib -0.02 | doramapimod -0.004 | bafetinib 0.026 | [2] 0.039 | nilotinib -0.013 | [3] -0.046 | dasatinib -0.081 | [4] -0.019 | [5] 0.048 | quisinostat -0.006 | tipifarnib 0.063 | [6] 0.005 | [7] -0.012 | [8] -0.125

ASNS (UniProt P08243)
Chain of UniProt P08243 (P08243 whole entry, looked up): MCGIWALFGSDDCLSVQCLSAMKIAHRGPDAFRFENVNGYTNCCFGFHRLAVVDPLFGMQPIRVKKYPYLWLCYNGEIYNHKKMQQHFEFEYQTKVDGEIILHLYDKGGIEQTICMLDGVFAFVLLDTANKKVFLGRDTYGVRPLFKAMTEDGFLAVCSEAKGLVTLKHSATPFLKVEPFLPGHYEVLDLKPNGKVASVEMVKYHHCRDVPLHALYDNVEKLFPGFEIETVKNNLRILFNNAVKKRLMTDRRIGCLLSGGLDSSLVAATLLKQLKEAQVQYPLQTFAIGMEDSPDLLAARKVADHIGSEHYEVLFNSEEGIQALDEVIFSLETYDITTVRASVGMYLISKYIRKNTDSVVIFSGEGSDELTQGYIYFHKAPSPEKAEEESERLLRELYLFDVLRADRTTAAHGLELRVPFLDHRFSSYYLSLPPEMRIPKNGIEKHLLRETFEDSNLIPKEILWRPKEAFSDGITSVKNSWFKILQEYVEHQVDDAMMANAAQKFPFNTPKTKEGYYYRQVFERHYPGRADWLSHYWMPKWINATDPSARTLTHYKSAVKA
inactive: lapatinib -0.019 | pictilisib -0.012 | crizotinib -0.042 | [1] 0.013 | duvelisib -0.001 | gandotinib -0.051 | tozasertib 0.011 | doramapimod -0.01 | bafetinib -0.033 | [2] 0.002 | nilotinib -0.004 | [3] -0.008 | dasatinib -0.039 | [4] -0.018 | [5] 0.025 | quisinostat 0.027 | tipifarnib 0.017 | [6] 0.027 | [7] -0.01 | [8] -0.028

ANKRD30A (UniProt Q9BXX3)
inactive: lapatinib -0.228 | pictilisib 0.028 | crizotinib 0.128 | [1] -0.155 | duvelisib -0.038 | tozasertib 0.281 | doramapimod -0.068 | bafetinib 0.069 | [2] 0.918 | nilotinib -0.008 | [3] -0.012 | dasatinib 0.006 | [4] -0.039 | [5] -0.017 | quisinostat 0.179 | tipifarnib 0.15 | [6] 0.047 | [7] 0.807
active: gandotinib 1.59

AIP (UniProt O00170)
Chain of UniProt O00170 (O00170 whole entry, looked up): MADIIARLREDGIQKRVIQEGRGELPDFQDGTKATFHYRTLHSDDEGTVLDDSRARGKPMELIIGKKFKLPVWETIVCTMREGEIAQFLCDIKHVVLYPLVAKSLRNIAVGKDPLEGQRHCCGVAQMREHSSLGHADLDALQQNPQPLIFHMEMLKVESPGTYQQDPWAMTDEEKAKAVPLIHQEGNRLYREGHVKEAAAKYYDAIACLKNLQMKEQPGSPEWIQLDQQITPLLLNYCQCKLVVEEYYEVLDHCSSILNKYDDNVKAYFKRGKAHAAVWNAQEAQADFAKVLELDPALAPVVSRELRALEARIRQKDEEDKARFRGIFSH
active: [1] 0.41
inactive: lapatinib -0.004 | pictilisib -0.026 | crizotinib 0.021 | duvelisib -0.031 | gandotinib -0.019 | tozasertib -0.012 | doramapimod -0.022 | bafetinib 0.055 | [2] -0.043 | nilotinib 0.024 | [3] -0.001 | dasatinib 0.018 | [4] 0.028 | [5] 0.008 | quisinostat 0.007 | tipifarnib 0.027 | [6] -0.011 | [7] -0.016 | [8] 0.024

AIF1L (UniProt Q9BQI0)
Chain of UniProt Q9BQI0 (Q9BQI0 whole entry, looked up): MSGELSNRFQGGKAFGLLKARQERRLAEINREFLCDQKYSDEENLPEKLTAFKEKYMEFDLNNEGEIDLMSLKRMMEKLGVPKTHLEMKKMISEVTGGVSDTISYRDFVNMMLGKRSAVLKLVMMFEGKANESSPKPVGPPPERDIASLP
inactive: lapatinib 0.047 | pictilisib 0.046 | crizotinib 0.039 | [1] 0.069 | duvelisib -0.075 | gandotinib -0.171 | tozasertib -0.105 | doramapimod -0.037 | bafetinib -0.122 | [2] 0.101 | nilotinib -0.263 | [3] -0.176 | dasatinib 0.118 | [4] 0.142 | [5] -0.058 | quisinostat -0.075 | tipifarnib 0.123 | [6] -0.112 | [7] -0.012 | [8] 0.016

ABHD13 (UniProt Q7L211)
Chain of UniProt Q7L211 (Q7L211 whole entry, looked up): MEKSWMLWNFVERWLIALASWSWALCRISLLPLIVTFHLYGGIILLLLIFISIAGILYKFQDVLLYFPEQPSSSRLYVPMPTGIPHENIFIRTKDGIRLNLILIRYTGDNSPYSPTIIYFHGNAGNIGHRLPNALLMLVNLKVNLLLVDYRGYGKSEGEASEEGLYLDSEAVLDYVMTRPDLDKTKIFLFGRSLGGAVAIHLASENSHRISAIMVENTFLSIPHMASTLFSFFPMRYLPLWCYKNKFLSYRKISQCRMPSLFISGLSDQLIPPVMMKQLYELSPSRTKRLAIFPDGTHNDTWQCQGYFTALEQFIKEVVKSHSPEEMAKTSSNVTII
active: [1] -0.593
inactive: lapatinib -0.059 | pictilisib 0.049 | crizotinib 0.197 | duvelisib 0 | gandotinib 0.193 | tozasertib -0.044 | doramapimod -0.104 | bafetinib -0.197 | [2] 0.184 | nilotinib 0.152 | [3] -0.186 | dasatinib -0.177 | [4] -0.069 | [5] 0.21 | quisinostat 0.121 | tipifarnib -0.233 | [6] -0.029 | [7] 0.037

ACTBL2 (UniProt Q562R1)
Chain of UniProt Q562R1 (Q562R1 whole entry, looked up): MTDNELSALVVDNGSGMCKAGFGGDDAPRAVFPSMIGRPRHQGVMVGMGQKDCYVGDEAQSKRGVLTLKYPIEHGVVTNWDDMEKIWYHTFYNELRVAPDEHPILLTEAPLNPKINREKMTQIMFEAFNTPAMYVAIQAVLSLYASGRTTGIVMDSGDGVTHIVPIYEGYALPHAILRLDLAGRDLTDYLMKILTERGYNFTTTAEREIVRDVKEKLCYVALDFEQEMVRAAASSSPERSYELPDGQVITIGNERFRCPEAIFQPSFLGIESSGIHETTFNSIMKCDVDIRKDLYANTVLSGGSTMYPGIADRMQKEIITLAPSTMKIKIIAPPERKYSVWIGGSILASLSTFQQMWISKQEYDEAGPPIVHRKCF
inactive: lapatinib 0.163 | pictilisib 0.102 | crizotinib 0.091 | [1] 0.408 | duvelisib -0.035 | gandotinib -0.166 | tozasertib -0.201 | doramapimod -0.15 | bafetinib 0.37 | nilotinib 0.32 | [3] -0.036 | dasatinib -0.075 | [4] 0.139 | [5] -0.067 | quisinostat 0.184 | tipifarnib 0.087 | [6] -0.03 | [7] -0.008 | [8] 0.006
active: [2] -0.547

ACADM isoform 2 (UniProt P11310)
Chain of UniProt P11310 (P11310 whole entry, looked up): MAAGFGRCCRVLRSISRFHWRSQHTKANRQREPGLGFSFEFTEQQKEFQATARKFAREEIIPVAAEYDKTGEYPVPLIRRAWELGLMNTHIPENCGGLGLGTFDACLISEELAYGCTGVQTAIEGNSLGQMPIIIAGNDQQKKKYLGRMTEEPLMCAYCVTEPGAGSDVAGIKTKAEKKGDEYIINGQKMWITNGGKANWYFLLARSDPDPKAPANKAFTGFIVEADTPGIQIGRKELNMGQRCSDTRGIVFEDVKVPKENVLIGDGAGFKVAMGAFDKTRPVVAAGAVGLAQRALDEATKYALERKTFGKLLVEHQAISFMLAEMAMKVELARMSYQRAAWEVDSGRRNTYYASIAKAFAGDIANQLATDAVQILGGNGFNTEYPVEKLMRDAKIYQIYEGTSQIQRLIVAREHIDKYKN
inactive: lapatinib -0.007 | pictilisib -0.009 | crizotinib -0.042 | [1] -0.007 | duvelisib -0.007 | gandotinib 0.029 | tozasertib 0.029 | doramapimod -0.03 | bafetinib 0.024 | [2] -0.01 | nilotinib -0.031 | [3] -0.008 | dasatinib -0.041 | [4] -0.009 | [5] 0.001 | quisinostat 0.009 | tipifarnib -0.021 | [6] -0.027 | [7] -0.033 | [8] -0.091

ASPH (UniProt Q12797)
Chain of UniProt Q12797 (Q12797 whole entry, looked up): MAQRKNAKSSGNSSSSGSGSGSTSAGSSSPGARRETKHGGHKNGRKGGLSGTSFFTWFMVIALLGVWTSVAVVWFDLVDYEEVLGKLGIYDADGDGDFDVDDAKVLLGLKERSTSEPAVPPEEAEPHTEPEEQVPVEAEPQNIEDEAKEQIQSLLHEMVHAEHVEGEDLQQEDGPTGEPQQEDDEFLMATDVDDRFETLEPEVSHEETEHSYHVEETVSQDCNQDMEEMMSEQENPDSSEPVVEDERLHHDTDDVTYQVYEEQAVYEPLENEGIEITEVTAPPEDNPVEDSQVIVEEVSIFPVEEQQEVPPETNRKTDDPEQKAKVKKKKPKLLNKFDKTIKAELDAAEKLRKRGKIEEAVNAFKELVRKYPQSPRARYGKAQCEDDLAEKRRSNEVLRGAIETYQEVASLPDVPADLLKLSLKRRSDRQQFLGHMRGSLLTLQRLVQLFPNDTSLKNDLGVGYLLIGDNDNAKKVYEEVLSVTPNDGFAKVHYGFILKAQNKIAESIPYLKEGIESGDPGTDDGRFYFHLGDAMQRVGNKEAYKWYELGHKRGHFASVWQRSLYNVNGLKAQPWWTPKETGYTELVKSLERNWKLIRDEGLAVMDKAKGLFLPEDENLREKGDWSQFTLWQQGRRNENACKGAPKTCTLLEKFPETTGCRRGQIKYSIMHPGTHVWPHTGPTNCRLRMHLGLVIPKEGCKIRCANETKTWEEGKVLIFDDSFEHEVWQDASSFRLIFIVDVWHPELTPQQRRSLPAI
inactive: lapatinib -0.035 | pictilisib -0.012 | crizotinib -0.025 | [1] 0.048 | duvelisib -0.022 | gandotinib -0.04 | tozasertib 0.037 | doramapimod 0.008 | bafetinib 0.029 | [2] 0.005 | nilotinib -0.033 | [3] -0.025 | dasatinib 0.089 | [4] 0.011 | [5] -0.019 | quisinostat -0.02 | tipifarnib 0.004 | [6] -0.005 | [7] -0.009 | [8] -0.013

ARHGAP25 isoform 4 (UniProt P42331)
inactive: lapatinib 0.011 | pictilisib -0.024 | crizotinib -0.053 | [1] -0.011 | duvelisib 0.008 | gandotinib -0.024 | tozasertib -0.006 | doramapimod -0.005 | bafetinib -0.075 | [2] 0.081 | nilotinib -0.037 | [3] 0.039 | dasatinib -0.039 | [4] 0.022 | [5] 0.008 | quisinostat -0.115 | tipifarnib -0.016 | [6] 0.017 | [7] 0.028 | [8] -0.009

AGO4 (UniProt Q9HCK5)
inactive: lapatinib 0.013 | pictilisib -0.076 | crizotinib -0.01 | [1] -0.113 | duvelisib 0.014 | gandotinib 0.048 | tozasertib -0.001 | doramapimod -0.014 | bafetinib -0.004 | [2] 0.002 | nilotinib -0.152 | [3] 0.07 | dasatinib 0 | [4] 0.004 | [5] -0.022 | quisinostat -0.037 | tipifarnib 0.005 | [6] 0.015 | [7] 0.014 | [8] -0.002

ACIN1 (UniProt E7EQT4)
inactive: lapatinib -0.001 | pictilisib -0.047 | crizotinib -0.1 | duvelisib -0.021 | gandotinib 0.047 | tozasertib 0 | doramapimod 0.068 | bafetinib -0.063 | [2] 0.032 | nilotinib 0.033 | [3] -0.032 | dasatinib 0.043 | [4] 0.006 | [5] 0.195 | quisinostat -0.087 | tipifarnib -0.021 | [6] -0.072 | [7] 0.041 | [8] -0.039
active: [1] -0.28

ARL15 (UniProt Q9NXU5)
inactive: lapatinib -0.001 | pictilisib 0.097 | crizotinib 0 | duvelisib -0.004 | gandotinib -0.098 | tozasertib 0.023 | doramapimod 0.06 | bafetinib 0.225 | [2] -0.118 | nilotinib -0.008 | [3] 0.021 | dasatinib -0.063 | [4] -0.046 | [5] 0.036 | quisinostat 0.024 | tipifarnib 0.031 | [6] -0.034 | [7] 0.021 | [8] 0.022
active: [1] 0.682

ARMC6 (UniProt Q6NXE6)
Chain of UniProt Q6NXE6 (Q6NXE6 whole entry, looked up): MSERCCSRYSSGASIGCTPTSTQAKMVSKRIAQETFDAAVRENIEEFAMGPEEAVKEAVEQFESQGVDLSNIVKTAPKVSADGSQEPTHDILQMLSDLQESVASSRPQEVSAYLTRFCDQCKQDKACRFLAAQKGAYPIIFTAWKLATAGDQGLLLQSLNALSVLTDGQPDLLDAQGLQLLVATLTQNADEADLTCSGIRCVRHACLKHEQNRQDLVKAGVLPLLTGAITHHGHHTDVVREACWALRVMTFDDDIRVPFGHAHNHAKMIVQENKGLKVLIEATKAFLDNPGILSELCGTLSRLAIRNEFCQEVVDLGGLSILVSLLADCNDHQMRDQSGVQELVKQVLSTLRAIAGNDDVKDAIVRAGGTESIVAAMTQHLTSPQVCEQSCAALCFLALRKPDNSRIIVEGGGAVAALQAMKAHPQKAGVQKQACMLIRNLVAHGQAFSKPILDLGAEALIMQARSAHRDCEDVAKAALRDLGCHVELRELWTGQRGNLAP
inactive: lapatinib 0 | pictilisib -0.015 | crizotinib -0.022 | [1] 0.012 | duvelisib -0.027 | gandotinib -0.067 | tozasertib 0.024 | doramapimod 0 | bafetinib -0.016 | [2] -0.009 | nilotinib -0.001 | [3] -0.006 | dasatinib -0.055 | [4] -0.017 | [5] 0.013 | quisinostat -0.057 | tipifarnib 0 | [6] 0.094 | [7] 0.017 | [8] -0.031

ASCC2 (UniProt Q9H1I8)
Chain of UniProt Q9H1I8 (Q9H1I8 whole entry, looked up): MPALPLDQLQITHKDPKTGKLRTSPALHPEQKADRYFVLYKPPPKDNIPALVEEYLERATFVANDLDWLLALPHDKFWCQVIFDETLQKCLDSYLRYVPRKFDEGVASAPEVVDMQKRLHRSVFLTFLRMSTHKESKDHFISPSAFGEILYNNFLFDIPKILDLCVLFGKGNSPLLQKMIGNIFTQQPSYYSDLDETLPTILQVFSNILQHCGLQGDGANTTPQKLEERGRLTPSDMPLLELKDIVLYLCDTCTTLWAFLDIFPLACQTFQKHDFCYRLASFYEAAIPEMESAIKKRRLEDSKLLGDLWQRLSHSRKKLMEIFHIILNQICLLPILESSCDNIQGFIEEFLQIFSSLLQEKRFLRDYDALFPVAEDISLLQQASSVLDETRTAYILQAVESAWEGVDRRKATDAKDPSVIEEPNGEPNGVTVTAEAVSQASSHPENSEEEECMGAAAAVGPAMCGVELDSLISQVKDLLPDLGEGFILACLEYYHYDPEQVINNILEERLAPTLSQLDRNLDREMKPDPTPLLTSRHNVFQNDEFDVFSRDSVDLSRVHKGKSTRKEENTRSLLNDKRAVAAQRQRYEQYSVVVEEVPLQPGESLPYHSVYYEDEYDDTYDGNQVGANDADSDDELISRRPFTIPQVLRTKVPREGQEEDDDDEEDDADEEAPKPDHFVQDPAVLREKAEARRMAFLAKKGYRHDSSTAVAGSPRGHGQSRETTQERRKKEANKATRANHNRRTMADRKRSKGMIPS
inactive: lapatinib -0.012 | pictilisib 0.049 | crizotinib -0.044 | [1] 0.048 | duvelisib 0.04 | gandotinib -0.026 | tozasertib 0.023 | doramapimod -0.007 | bafetinib -0.205 | [2] -0.002 | nilotinib -0.005 | [3] -0.029 | dasatinib -0.01 | [4] -0.018 | [5] 0.026 | quisinostat -0.06 | tipifarnib 0.082 | [6] 0.035 | [7] 0.038 | [8] -0.023

AIFM2 (UniProt Q9BRQ8)
active: gandotinib 0.507 | tipifarnib 0.411
inactive: lapatinib 0.132 | pictilisib -0.024 | crizotinib 0.06 | [1] -0.143 | duvelisib 0.004 | tozasertib -0.014 | doramapimod 0.307 | bafetinib 0.086 | [2] 0.089 | nilotinib 0.057 | [3] -0.006 | dasatinib -0.072 | [4] -0.03 | [5] 0.024 | quisinostat -0.105 | [6] -0.028 | [7] -0.054 | [8] 0
